Results filed as inconclusive are left out. Activity calls are given as the source filed them. Calls come from the whole dose curve; as a rule, active = well fitted cell-killing curve with a large enough effect in the repeat runs; inconclusive = weak or mixed curves, or effect the other way; inactive = flat fitted curve, though single readings scatter.
experiment: qHTS assay to identify small molecule antagonists of the estrogen receptor alpha (ER-alpha) signaling pathway using the BG1 cell line in the presence of 0.1 nM 17-beta-estradiol - cell viability counter screen (AID 1259241); settings: VM7Luc4E2 (BG1) viability, CellTiter-Fluor protease, 22 h, 0.1 nM estradiol agonist added; series mostly up to 92.4 µM; note: nearly all actives have a fitted effect of over 40% in size
Text: National Center for Advancing Translational Sciences [NCATS]
NIH Chemical Genomics Center [NCGC]
U.S. Environmental Protection Agency [EPA]
National Institutes of Environmental Health Sciences [NIEHS]
National Toxicology Program [NTP]
U.S. Food and Drug Administration [FDA]
Estrogen receptor (ER), a member of the nuclear hormone receptor plays an important role in development, metabolic homeostasis and reproduction. Two subtypes of ER, ER-alpha and ER-beta, have similar expression patterns with some uniqueness in both types. Endocrine disrupting chemicals (EDCs) and their interactions with steroid hormone receptors like ER causes disruption of normal endocrine function. Therefore, it is important to understand the effect of environmental chemicals in ER signaling pathway. For identifying ER antagonists, VM7Luc4E2 cell line was used to screen against Tox21 compound libraries.
VM7Luc4E2 cell line (provided by Denison MS, University of California) endogenously express full-length ER-alpha and is stably transfected with a plasmid containing four estrogen responsive elements (ERE) upstream of a luciferase reporter gene. The current screening for identification of ER-alpha inhibitors against Tox21 compound libraries used lower concentration (0.1 nM) of 17beta-Estradiol as a stimulator. The cytotoxicity of the Tox21 compound libraries against VM7Luc4E2 cell line was tested by measuring live-cell protease activity using CellTiter-Fluor assay in the same wells.
Tox21 Assay Protocol Summary:
VM7Luc4E2 cells were cultured in phenol red free assay medium containing 10% charcoal stripped FBS for 5 days prior to the assay. The cells were dispensed at 4,000 cells/well in 4 uL of assay medium into white wall/solid-bottom 1536-well plates (Corning Life Sciences, Corning, NY) using a Multidrop Combi (ThermoFisher Scientific, Waltham, MA) dispenser. After the assay plates were incubated at 37C and 5% CO2 for 24 hr, 23 nL of compounds dissolved in DMSO, positive controls or DMSO only was transferred to the assay plates by a Pintool station (Kalypsys, San Diego, CA). The transfer of compounds was followed by the addition of 1 uL of 0.1 nM (final concentration) agonist (17beta-Estradiol)/assay medium using a Flying Reagent Dispenser (FRD, Aurora Discovery, San Diego, CA). The plates were incubated at 37C and 5% CO2 for 22 hr. For cytotoxicity assay, 1 uL of CellTiter-Fluor reagent (Promega Corporation, Madison, WI) was added to each well using the FRD and after 30 min incubation at 37C and 5% CO2, The fluorescence intensity was measured using ViewLux plate reader (PerkinElmer, Shelton, CT).

SMILES	outcome
ClCCCN1CCN(c2cccc(Cl)c2)CC1	inactive
CC(CCc1ccccc1)NC(C)C(O)c1ccc(O)cc1 (stereo not given)	inactive
CNNC	inactive
CCc1cc2c(s1)-n1c(C)nnc1CN=C2c1ccccc1Cl	inactive
CC(C)[N+](=O)[O-]	inactive
c1cc2c(c(N3CCNCC3)c1)OCCO2	inactive
[As]#[In]	inactive
COc1cc(OC)nc(NC(=O)NS(=O)(=O)c2ncccc2OCC(F)(F)F)n1	inactive
Nc1cc2c3c(c1)C(c1ccccc1)=N[C@@H](NC(=O)c1cccnc1)C(=O)N3CC2	inactive
CNC(=O)N(C)c1nc2ccccc2s1	inactive
CCS(=O)(=O)C(C)(C)S(=O)(=O)CC	inactive
C=C(C)[C@@H]1CC=C(C=O)CC1	inactive
CC1(C)C(=O)NC(=O)NC1=O	inactive
O=C1OC(c2ccc(O)c(S(=O)(=O)O)c2)(c2ccc(O)c(S(=O)(=O)O)c2)c2c(Br)c(Br)c(Br)c(Br)c21	inactive
CN1C(=S)CN=C(c2ccccc2)c2cc(Cl)ccc21	inactive
C(CCOCC1CO1)COCC1CO1 (stereo not given)	inactive
CCCCOC(=O)[C@@H](C)Oc1ccc(Oc2ccc(C#N)cc2F)cc1	inactive
COC(C)(C)C	inactive
CC(C)(C)OC(=O)c1ncn2c1[C@@H]1CCCN1C(=O)c1c(Br)cccc1-2	inactive
O=C(CCN1CC1)OCC(CO)(COC(=O)CCN1CC1)COC(=O)CCN1CC1	inactive

SMILES	outcome
COP(=S)(OC)Oc1c(Cl)cc(C)cc1Cl	inactive
O=C(Cc1ccccc1)OCc1ccccc1	inactive
O=[N+]([O-])c1cccc2cccnc12	inactive
CCN(CC)c1nc(C)cc(OP(=S)(OC)OC)n1	inactive
C#CCN1C(=O)COc2cc(F)c(N3C(=O)C4=C(CCCC4)C3=O)cc21	inactive
Cc1ncc(CNC(=O)N(CCCl)N=O)c(N)n1	inactive
CC1(C(=O)Nc2ccc(O)c(Cl)c2Cl)CCCCC1	inactive
CCOC(=O)/C=C(C)/C=C/C[C@@H](C)CCCC(C)C	inactive
O=[N+]([O-])c1ccc(CBr)cc1	inactive
CCC(C)(C)c1cc(-n2nc3ccccc3n2)c(O)c(C(C)(C)CC)c1	inactive
Cc1cc(C)c(C(=O)P(=O)(C(=O)c2c(C)cc(C)cc2C)c2ccccc2)c(C)c1	inactive
CCOP(=O)(N=C1SCCS1)OCC	inactive
CCNc1nc(NC(C)C)nc(OC)n1	inactive
Clc1cccc(N2CCNCC2)c1	inactive
CCC(=O)c1ccccc1	inactive
CCCCOP(=O)(O)OCCCC	inactive
ClCCOCOCCCl	inactive
COc1ccc(C(=O)N2CCCC2=O)cc1	inactive
CC1CCCCC1NC(=O)Nc1ccccc1 (stereo not given)	inactive
CCCSP(=O)(OCC)Oc1ccc(Br)cc1Cl (stereo not given)	inactive

Source: PubChem BioAssay (Tox21)
